The list is not random: actives were taken first. Their share in the collection is about 12%.
AMA1 RON2 block: AMA1-RON2 (P. falciparum) interaction inhibition | AID 720542 | Potency, µM (top dose mostly 58.2 µM), for the others: at the top dose activity change, negative = inhibition, most hits filed as inhibitors | hit rate 0.2% among 360,000 | AlphaScreen AMA1-biotinylated RON2 peptide binding;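 note: 0% = vehicle wells and -100% = peptide control; nearly all actives have a fitted effect of over 45% in size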
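AMA1 (3D7) with his tag at 25 nM final met compounds first, then biotinylated RON2 peptide at 25 nM; detection used donor plus acceptor beads, 10 µg/mL apiece, read by AlphaScreen after 30 min at room temperature.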
Pf growth 96h: P. falciparum growth inhibition at 96 hour, primary screen for plastid delayed-death inhibitors | P. falciparum luciferase reporter growth, 96 h | Potency, µM (top dose mostly 28.7 µM), for inactives: at the highest dose activity change, negative = inhibition, most hits filed as inhibitors | hit rate 6.9% among 320,000; note: % is set by controls: 0 for no effect and ±100 for the full control effect
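96 h incubation, 37 C, 5% CO2, of luciferase-reporter P. falciparum-infected RBCs (2% hematocrit, 0.05% parasitemia final) with test compounds; endpoint luminescence.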
NS1 function inh: blocks influenza NS1 protein function; Potency, µM (titrated, usually from 46.1 µM), without a hit: at the highest dose activity, positive = more growth; hit rate 0.4% among 270,000; calls by dose curve; note: actives are rising curves; nearly all actives have a fitted effect of over 50% in size
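Recovery from NS1-induced slow growth read by OD600 in budding yeast switched to galactose assay medium (pH 6.0, -URA) at 1:100 dilution. Compound 23 nl per well; the matching strain lacking NS1 serves as control.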
HCV inhibitor: blocks hepatitis C virus | Huh7.5.1 HCVcc-Cre infection, luciferase reporter, 44 h | Potency, µM (doses to about 41.8 µM), for inactives: at the top dose activity change, negative = inhibition, usual class: inhibitors | hit rate 3.4% among 340,000; note: % is set by controls: 0 for no effect and ±100 for the full control effect
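After 44 h co-culture of compound, cells and HCVcc-Cre (~0.5 moi), substrate is added for 15 min at room temperature and luciferase measured over 15 sec. Cells were seeded at 1,000/well and pre-cultured 4 h.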
SARS PLP yeast: SARS-CoV PLP inhibition in yeast | S. cerevisiae expressing SARS-CoV PLpro, growth rescue | hit rate 0.19% among 330,000 | Potency, µM (titrated, usually from 32.9 µM), for the others: at the highest dose activity, positive = growth rescue, actives largely listed as activators; calls by dose curve; note: 0% is about no effect; nearly all actives have a fitted effect of over 55% in size
Pf growth 48h: inhibits P. falciparum growth in the first generation, 48 h; hit rate 5.9% among 310,000; AID 504832; Potency, µM (titrated, usually from 28.7 µM), inactives show at the top dose activity change, negative = inhibition, usual class: inhibitors; P. falciparum luciferase growth in erythrocytes, 48 h; note: % is set by controls: 0 for no effect and ±100 for the full control effect
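Luciferase-expressing parasites in RBCs, 2% Hct / 0.1% parasitemia final; RPMI 1640 + 0.5% Albumax; 37 C, 5% CO2, one generation; luminescence read-out, lower signal = inhibition.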
Active calls of the source: *; i = inactive; ? = inconclusive; · = not tested or not shown; [ ] = remark or other dose. Unless noted, calls come from the whole dose curve; as a rule, active = well fitted curve in the direction sought with a large enough effect; inconclusive = small, poorly fitted or top-dose-only effect, or another doubt; inactive = no such curve, though single readings can be large; an effect the other way counts as inactive or inconclusive. Potency is the fitted concentration of half-maximal effect.

SMILES | AMA1 RON2 block | Pf growth 96h | NS1 function inh | HCV inhibitor | SARS PLP yeast | Pf growth 48h
NNC(=O)CNC(=O)Nc1n[nH]c(=S)s1 | 103% | · | · | · | · | ·
CCN(CC)CCCN(C(=O)c1ccco1)c1nc(-c2ccc(Cl)cc2)cs1 | -8% | ? | -30% | 11µM* | 0% | 1.5µM*
CC1CCC(C(C)C)C(OC(=O)Cn2c(-c3ccc(F)cc3)[n+](C)c3ccccc32)C1 (centres undefined) | -11% | ? | -7% | 10µM* | -15% | 0.83µM*
COc1ccc(N(CCN2C(=O)c3ccccc3C2=O)C(=O)c2cccc([N+](=O)[O-])c2)cc1 | -9% | -26% | 14% | -1% | ? | 4%
Clc1ccccc1Cc1noc(CN2CCN3CCCC3C2)n1 (centres undefined) | 0% | 2.9µM* | 0% | -13% | 0% | ?
Cc1nc([N+](=O)[O-])cn1CC(O)c1ccc(-c2ccccc2)cc1 (centres undefined) | 0% | 10% | -5% | ? | -1% | ?
C/C(=N\NC(=O)C1CCCN(S(=O)(=O)c2ccccc2)C1)c1cccnc1 (centres undefined) | -1% | 9.3µM* | 5% | -11% | 1% | 4%
O=[N+]([O-])c1ccc(Nc2nc(N/N=C\c3ccc4c(c3)OCO4)nc(N3CCCCC3)n2)cc1 | 67% | 2.6µM* | 13% | ? | 1% | 2.1µM*
O=C(c1nn2c(C(F)(F)F)cc(-c3ccccc3)nc2c1Cl)N1CCN2CCCC2C1 (centres undefined) | -4% | ? | 0% | 11µM* | -5% | ?
COc1cc(CCC(=O)OCC(=O)Nc2cc(S(=O)(=O)N3CCOCC3)ccc2Cl)cc(OC)c1OC | 32%[11.6 µM] | · | · | 24% | · | ·
O=C(c1ccccc1F)N1CCN(S(=O)(=O)c2ccc(S(=O)(=O)N3CCCCC3)cc2)CC1 | 16% | 31% | -31% | 14% | 1% | 14%
Cc1ccc([N+](=O)[O-])cc1Nc1nc(N2CCCC2)nc(N2CCCC2)n1 | -8% | 7% | -3% | -11% | 0% | 3%
COc1ccc(-c2csc(C(C)(NC(C)=O)c3ccccc3)n2)cn1 (centres undefined) | -10% | · | · | · | · | ·
CCN1CCN(C(CNS(=O)(=O)c2cccs2)c2cccnc2)CC1 (centres undefined) | 2% | 3% | 0% | 21% | -4% | -7%
COc1ccccc1CC(=O)O/N=C(\N)Cc1cccc2ccccc12 | -9% | ? | -22% | -13% | -45% | 5.9µM*
O=[N+]([O-])c1ccccc1/C=N/N1CCN(c2ccc(Cl)cc2)CC1 | ? | ? | 0% | -27% | -13% | 0%
COCCn1c(SCC(=O)Nc2ccc(F)cc2)nc2c([nH]c3ccccc32)c1=O | -8% | 3.3µM* | 7% | 17% | -2% | ?
CNC(=O)C(=O)Nc1cc2c3c(c1)C(C)C(=O)N3CCC2 (centres undefined) | 30% | -30% | 2% | -1% | 2% | 10%
Cc1ccc(S(=O)(=O)/N=C(\N)Nc2nc(C)c3cc(C)c(C)cc3n2)cc1 | -4% | ? | -9% | ? | 1% | ?
CC1CCN(c2c(NCC3CCC(C(=O)NCCC4=CCCCC4)CC3)c(=O)c2=O)CC1 (centres undefined) | -6% | ? | -8% | -3% | -1% | 7.4µM*
COc1cc(OC)c(NC(=O)c2ccc3c(SCC(=O)O)c4c(nc3c2)CCCC4)cc1Cl | -2% | 226% | · | -29% | 0% | 5.2µM*
COC(=O)C1=C(C)OC(N)=C(C#N)C1c1c(C)nn(-c2ccccc2)c1Cl (centres undefined) | 2% | ? | -4% | 0% | 0% | -13%
Cc1[nH]c2ccccc2c1C(=O)CSC(=S)N(C)C1CCCCC1 | -7% | -79% | 20% | -9% | -20% | ?
CCOCCCNC(=O)c1ccc2c(=O)n(Cc3ccc(OC)cc3)c(=O)[nH]c2c1 | 3% | 56% | · | -8% | 1% | 5.9µM*
N#Cc1nc(COc2ccccc2)oc1N1CCC(Cc2ccccc2)CC1 | ? | -1% | 9% | -26% | -2% | 9.3µM*
SMILES | AMA1 RON2 block | Pf growth 96h | NS1 function inh | HCV inhibitor | SARS PLP yeast | Pf growth 48h
O=C(CN1CCN(S(=O)(=O)c2ccc(Br)cc2)CC1)N/N=C/c1cccnc1 | 31% | ? | -3% | 5% | 10% | -5%
CC(=O)c1c(C)[nH]c(C(=O)OCC(=O)Nc2cccc(S(=O)(=O)N(C)C)c2)c1C | 26% | ? | 5% | 6.3µM* | 0% | ?
COC(=O)c1cc(OC)c(OC)cc1NC(=O)CCc1ccc(C)o1 | -2% | 17% | -45% | ? | -1% | 10µM*
CCNC(=O)c1cccc(NC(=O)c2cc(C3CC3)nc3c2cnn3C(C)C)c1 | 31% | ? | · | ? | -4% | ?
COCCCNC(=O)c1cc(S(=O)(=O)N2CCC3(CC2)OCCO3)ccc1F | 42% | · | · | · | · | ·
O=C(CC(c1ccccc1)c1cc(Cl)ccc1O)N1CCOCC1 (centres undefined) | -1% | -33% | -12% | -5% | 7% | 11%
CCOc1cc2[nH]c(=S)n(CCC(=O)N3CCc4ccccc4C3)c(=O)c2cc1OCC | -1% | 9.3µM* | 2% | 3% | 1% | ?
CCOc1ccccc1NC(=O)c1cc(S(=O)(=O)N2CCOCC2)ccc1C | 3% | 12µM* | -6% | 10% | 2% | -10%
CCOC(=O)c1c(SC)[nH]c2c(Cl)cccc2c1=O | -3% | 38% | 1% | 4% | 1% | 9%
CN1C2=C(C(=O)CC(C)(C)C2)C(c2cccs2)C2=C1CC(C)(C)CC2=O | -5% | · | · | -20% | · | ·
COc1ccccc1CNC(=O)c1cccnc1 | -4% | 12µM* | 7% | 16% | -1% | -1%
Cc1ccc(N2CC(C(=O)Nc3ccc4c(c3)OCO4)CC2=O)cc1C (centres undefined) | -9% | 5% | -1% | 2% | 1% | 4%
Cc1cc(NS(=O)(=O)c2ccc(NC(=O)c3oc4ccccc4c3C)cc2)no1 | 30µM* | · | -21% | 6% | ? | 16%
CNC(=S)N/N=C1\CC(c2ccccc2)Oc2ccccc21 (centres undefined) | 59% | 6.6µM* | 16% | ? | 3% | 10µM*
COc1ccccc1NC(=O)OCC#CCOC(=O)Nc1ccccc1OC | 0% | -10% | 4% | -13% | -1% | 0%
COc1cc(CC(=O)N2CCN(S(=O)(=O)c3ccc(C)cc3)CC2)cc(OC)c1OC | -1% | · | · | -10% | 5% | ·
Cc1nn(C)c(C)c1S(=O)(=O)N1CCCC(C(=O)N2CCN(c3ccc(Cl)cc3)CC2)C1 (centres undefined) | -6% | ? | -11% | ? | 1% | 4.7µM*
Cc1cc2ncc(S(C)(=O)=O)c(N)n2n1 | 36% | 73% | · | 15% | 1% | i
COCCCN1CC(=O)N2C(c3cccc(OC)c3OC)c3[nH]c4ccccc4c3C[C@H]2C1=O (some centres undefined) | -6% | 12µM* | -7% | -7% | 0% | 9.3µM*
